The campaign covered roughly 340,000 compounds. About 6,900 (2%) were called active. No stated cut-off is given here; in the data, active means inhibition above about 30%; inactive means below that, where a call was filed. The entries come from a sample that favours actives as a whole.
The compounds below were run against D(2) dopamine receptor (Homo sapiens) (UniProt P14416) (assay: HTS Assay for Allosteric Antagonists of the Human D2 Dopamine Receptor: Primary Screen for Antagonists). Conditions: HEK293 TREx D2 cells, calcium flux, dopamine EC80; at 10 µM; hits give high values.
In short: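 Inhibition of EC80 dopamine-driven calcium flux, recorded kinetically, defines activity here; cells are a tetracycline-induced HEK293 T-REx line expressing force-coupled D2.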
Further: 0% is about no effect.

Chain of D(2) dopamine receptor (Homo sapiens) (P14416 whole entry, looked up): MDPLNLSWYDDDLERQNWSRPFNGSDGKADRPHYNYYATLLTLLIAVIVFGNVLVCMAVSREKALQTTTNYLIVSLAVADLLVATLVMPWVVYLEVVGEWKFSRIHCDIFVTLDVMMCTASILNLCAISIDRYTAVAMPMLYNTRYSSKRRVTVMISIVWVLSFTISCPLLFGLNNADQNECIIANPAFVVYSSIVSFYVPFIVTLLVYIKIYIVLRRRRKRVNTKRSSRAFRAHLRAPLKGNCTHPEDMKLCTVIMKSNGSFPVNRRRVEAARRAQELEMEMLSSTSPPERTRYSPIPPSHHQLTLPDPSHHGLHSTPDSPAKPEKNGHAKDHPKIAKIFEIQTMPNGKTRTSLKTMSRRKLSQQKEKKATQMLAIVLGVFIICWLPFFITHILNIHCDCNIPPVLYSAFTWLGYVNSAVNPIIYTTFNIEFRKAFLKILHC

Question: Which inhibition does the source give for `Cc1ccc(C)c(CN2CCC(CNC(=O)Nc3ccc(C)c(F)c3)CC2)c1` here?
Answer: -38% (inactive)

Question: For `Cc1c(C(=O)Nc2ccccn2)oc2ccc(Br)cc12`, which inhibition is on record?
Answer: -19.8% (inactive)

Question: How did the inhibition turn out when `C=C(C)COc1ccc(-c2nc(N)ncc2-c2ccccc2OC)c(O)c1` was run?
Answer: -11.9% (inactive)

Question: `O=C(Cc1ccccc1)NCc1ccc(F)cc1` was tested. Which inhibition did it give?
Answer: 7.68% (inactive)

Question: With `O=C(CCNC(=O)c1ccc(Br)cc1)NCCCc1ccccc1` as the compound, how does the inhibition read?
Answer: 34.2% (active)

Question: With `O=C(CN1CCN(C(=O)c2ccco2)CC1)Nc1ccc(Cl)c(C(F)(F)F)c1` as the compound, how does the inhibition read?
Answer: 0.954% (inactive)

Question: For `O=c1cc(CN2CCN(c3cccc(Cl)c3)CC2)c2cc3c(cc2o1)CCCC3`, which inhibition is on record?
Answer: -7.58% (inactive)

Question: With `CN1CCN(CCCCOc2cccc3ccccc23)CC1` as the compound, how does the inhibition read?
Answer: 15.6% (inactive)

Question: For `CCc1noc(C)c1C(=O)Oc1ccc(N(C)S(=O)(=O)c2ccc(C)c(C)c2)cc1`, which inhibition is on record?
Answer: -5.58% (inactive)

Question: How did the inhibition turn out when `CC(C)(C)C(=O)c1cnc(Nc2ccccc2)s1` was run?
Answer: 32.1% (active)

Question: How did the inhibition turn out when `COc1cccc(CNC(=O)COC(=O)CN2C(=O)NC3(CCCCC3C)C2=O)c1` (stereo unspecified) was run?
Answer: 4.18% (inactive)

Question: With `CC(C)CN(C(=O)CSc1ncnc2sccc12)C1CCS(=O)(=O)C1` (stereo unspecified) as the compound, how does the inhibition read?
Answer: 6.11% (inactive)

Question: With `COC(=O)CCNc1ccc2c(c1)OCCO2` as the compound, how does the inhibition read?
Answer: 0.987% (inactive)

Question: How did the inhibition turn out when `O=C(CN1CCN(c2ccccc2)CC1)Nc1ccc(F)cc1` was run?
Answer: 13.5% (inactive)

Question: `CCOC(=O)CN1C(=O)C(=O)c2cc(C)ccc21` was tested. Which inhibition did it give?
Answer: 37% (active)

Question: Which inhibition does the source give for `C[C@@H](NC(=O)c1nc[nH]c1C(=O)N1CCN(C(=O)OC(C)(C)C)CC1)c1ccccc1` here?
Answer: 4.62% (inactive)

Question: `CC(=O)c1sc(N)nc1C` was tested. Which inhibition did it give?
Answer: 9.17% (inactive)

Question: With `CCOC(=O)Cc1csc(SCC(=O)Nc2ccc(C)cc2F)n1` as the compound, how does the inhibition read?
Answer: 0.767% (inactive)

Question: For `CCCCn1c(N)c(N(CCC(C)C)C(=O)c2ccc(COc3ccccc3)o2)c(=O)[nH]c1=O`, which inhibition is on record?
Answer: -9.11% (inactive)

Question: For `O=C(CN1CCCCC1)Nc1ccccc1C(=O)NC1CC1`, which inhibition is on record?
Answer: 7.71% (inactive)

Question: For `COc1ccc(NC(=O)CC2SC(N3CCCCC3)=NC2=O)cc1OC` (stereo unspecified), which inhibition is on record?
Answer: 40.6% (active)

Question: With `O=C(OCC(=O)N1CCc2ccccc21)C1CCCN1S(=O)(=O)c1ccc(Cl)cc1` (stereo unspecified) as the compound, how does the inhibition read?
Answer: -11.4% (inactive)

Question: Which inhibition does the source give for `O=S(=O)(NCCS(=O)(=O)N1CCN(c2ccccc2)CC1)c1ccc(F)cc1` here?
Answer: -7.02% (inactive)

Question: For `O=C(CCc1ccc(S(=O)(=O)N2CCOCC2)cc1)Nc1ccc2ccccc2c1`, which inhibition is on record?
Answer: -58.3% (inactive)

Question: For `CCOC(=O)c1ccc(NC(=O)C2CC(=O)N(c3ccc4c(c3)OCCO4)C2)cc1` (stereo unspecified), which inhibition is on record?
Answer: 6.09% (inactive)

Question: How did the inhibition turn out when `Cc1nn(Cc2ccccc2)c(C)c1C(=O)NCCCN1CCCC1=O` was run?
Answer: 0.482% (inactive)

Question: For `COc1ccccc1CC(=O)Nc1ccc(S(=O)(=O)N2CCCC2)cc1`, which inhibition is on record?
Answer: 39.2% (active)

Question: For `CCN1CCN(CCCCOc2ccccc2F)CC1`, which inhibition is on record?
Answer: 3.79% (inactive)

Question: With `CN(c1cccc(NC(=O)Nc2ccc(Cl)cc2)c1)S(C)(=O)=O` as the compound, how does the inhibition read?
Answer: 4.52% (inactive)

Question: `O=C(Cn1cc(-c2nnnn2-c2ccc(Cl)cc2)c(=O)c2ccccc21)c1ccccc1` was tested. Which inhibition did it give?
Answer: -5.55% (inactive)

Question: `O=C(CSc1nc2ccccc2c(=O)n1CCCO)NC1CC1` was tested. Which inhibition did it give?
Answer: -4.48% (inactive)

Question: How did the inhibition turn out when `CCc1ccc(CN(C)C(C)C(=O)Nc2ccc(S(=O)(=O)N3CCCC3)cc2)cc1` (stereo unspecified) was run?
Answer: 12.7% (inactive)

Question: Which inhibition does the source give for `CC(C)c1ccc(S(=O)(=O)N2CCN(C(C)C(=O)NC3CCCC3)CC2)cc1` (stereo unspecified) here?
Answer: -16.2% (inactive)

Question: For `COc1ccc(CNC(=O)C(NS(=O)(=O)c2cccc3nsnc23)C(C)C)cc1` (stereo unspecified), which inhibition is on record?
Answer: 7.26% (inactive)

Question: Which inhibition does the source give for `CC(C)CCN1CCN(Cc2cn[nH]c2C2CCCCC2)CC1CCO` (stereo unspecified) here?
Answer: 56.2% (active)

Question: Which inhibition does the source give for `O=C(OCC(=O)N1CCCCCC1)c1cnc(Cl)c(Cl)c1` here?
Answer: -0.916% (inactive)

Question: For `Cc1nnsc1C(=O)N/N=C/c1ccccc1Cl`, which inhibition is on record?
Answer: -8.27% (inactive)

Question: How did the inhibition turn out when `Cc1cccc(Nc2nnc(SCC(=O)c3c(N)n(C4CC4)c(=O)[nH]c3=O)s2)c1C` was run?
Answer: -24.6% (inactive)

Question: With `Nc1nc(SCc2ccc([N+](=O)[O-])cc2)c2ncn(C3OC(CO)C(O)C3O)c2n1` (stereo unspecified) as the compound, how does the inhibition read?
Answer: 36.3% (active)

Question: Which inhibition does the source give for `O=C(NCCCN1CCOCC1)c1ccc(N2CCCC2)c([N+](=O)[O-])c1` here?
Answer: -5.74% (inactive)

Question: With `Cc1ccc(NC(=S)N(CCCN2CCC(C)CC2)Cc2ccco2)cc1` as the compound, how does the inhibition read?
Answer: 34.7% (active)

Question: How did the inhibition turn out when `CN(CC(=O)Nc1c(Cl)cccc1Cl)C(=O)CC1OC(=O)c2ccccc21` (stereo unspecified) was run?
Answer: 4.45% (inactive)

Question: For `N#Cc1ccc(CN2CCN(CC(=O)Nc3ccccc3C(=O)NC3CC3)CC2)cc1`, which inhibition is on record?
Answer: 4.29% (inactive)

Question: `CCN(CC)S(=O)(=O)c1cc(C(=O)Nc2cc(S(=O)(=O)N3CCOCC3)ccc2N2CCCC2)ccc1F` was tested. Which inhibition did it give?
Answer: -9.39% (inactive)

Question: With `Cc1ccc(CSc2ccc(S(=O)(=O)N3CCCCC3)cn2)cc1` as the compound, how does the inhibition read?
Answer: -10.3% (inactive)

Question: For `CCOCCCNCc1cc(Br)ccc1OCC`, which inhibition is on record?
Answer: 6.96% (inactive)

Question: For `Cc1cc(C)cc(C(=O)N2CCN=C2SCc2ccc([N+](=O)[O-])cc2)c1`, which inhibition is on record?
Answer: -7.25% (inactive)

Question: For `O=C(Cc1ccc(Cl)cc1)NC1CCS(=O)(=O)C1` (stereo unspecified), which inhibition is on record?
Answer: -2.94% (inactive)

Question: `Cc1cc(C)nc(NC(=O)C(C)N2C(=O)c3ccccc3C2=O)n1` (stereo unspecified) was tested. Which inhibition did it give?
Answer: 35.4% (active)

Question: How did the inhibition turn out when `Cc1ccc2c(c1)N(C(=O)CCC(=O)NCc1cccnc1)CCO2` was run?
Answer: 13.2% (inactive)

Question: For `CC(C)(C)OC(=O)NCCCCCNC(=O)c1[nH]cnc1C(=O)Nc1nccs1`, which inhibition is on record?
Answer: -7.74% (inactive)

Question: Which inhibition does the source give for `CCN(CC(=O)NCc1cccs1)C(=O)c1ccc(OC)c(S(=O)(=O)N2CCOCC2)c1` here?
Answer: 13.8% (inactive)

Question: For `Cc1ccccc1OCC(O)CN1CCN(c2ccccn2)CC1` (stereo unspecified), which inhibition is on record?
Answer: 87.2% (active)

Question: For `COc1ccc2oc(C(=O)OCC(=O)N(CC(C)C)c3c(N)n(Cc4ccccc4)c(=O)[nH]c3=O)c(C)c2c1`, which inhibition is on record?
Answer: -27.2% (inactive)

Question: `NC(=O)NC(=O)C(OC(=O)CCNS(=O)(=O)c1ccccc1)c1ccccc1` (stereo unspecified) was tested. Which inhibition did it give?
Answer: 12.6% (inactive)

Question: How did the inhibition turn out when `Cc1ccc(S(=O)(=O)N2CCOCC2)cc1NC(=O)COC(=O)c1cnccn1` was run?
Answer: -7.64% (inactive)

Reference: PubChem BioAssay AID485344 (National Center for Advancing Translational Sciences (NCATS), 2010)
